Screening data (PubChem BioAssay)
Shown are actives, neighbours in structure and some others; about 4.8% of the full set was active somewhere.
SMARCA2 activ = activators of SMARCA2 function | AID 652017 | 1% of 370,000 active | activation, % at 9.1 µM | MG213 cells, MMTV-luciferase reporter, dexamethasone, overnight; in the data active = activation above about 7.8%;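 note: 0% = vehicle wells and 100% = reference activator wells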
ssDAF12 agonist = S. stercoralis DAF-12 activation, primary screen | 1% of 370,000 active | activation, % at 6.8 µM | HEK293 ssDAF-12/GRIP1 lit1-tk-luc reporter, luminescence; % of 3 µM dafachronic acid response;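 active = activation above the mean over all tested compounds plus 3 SD, cut at about 0.9% in these data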;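 note: 0% = DMSO-only wells and 100% = 3 µM delta7-dafachronic acid wells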
hgDAF-12 ag = agonists of H. glycines DAF-12 nuclear receptor | activation, % at 6.8 µM | HEK293 GAL4-hgDAF12 UAS-luciferase reporter, agonist luminescence; normalized to butyrate control | AID 687014 | 1.8% of 370,000 active;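 active = activation above a cutoff set at the mean of all screened compounds plus 3 SD, cut at about 10% in these data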;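 note: 0% = DMSO wells and 100% = sodium butyrate wells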
hcDAF12 agonist = H. contortus DAF-12 activation, primary screen; HEK293 hcDAF-12 lit1-tk-luc reporter, luminescence; 0% DMSO, 100% Δ7-dafachronic acid; activation, % at 6.8 µM; 1.4% of 370,000 active;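 active = activation above the mean of all tested compounds plus 3 SD, cut at about 5.5% in these data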;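 note: 100% = response to 3 µM Δ7-dafachronic acid high control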
DAX1 inh-1 = inhibitors of human orphan nuclear receptor DAX1 (NR0B1). P51843. HEK293 Gal4-DAX1 luciferase reporter, luminescence. inhibition, % at 6.75 µM. 0.99% of 340,000 active;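 active = inhibition above the mean over all tested compounds plus 3 SD, cut at about 4.2% in these data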;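 note: 0% = DAX1-transfected cells with DMSO and 100% = empty-vector control cells with DMSO; inhibition shows as a rise in luminescence from relieved DAX1 repression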
Target sequence (P51843 207-470 limits assumed): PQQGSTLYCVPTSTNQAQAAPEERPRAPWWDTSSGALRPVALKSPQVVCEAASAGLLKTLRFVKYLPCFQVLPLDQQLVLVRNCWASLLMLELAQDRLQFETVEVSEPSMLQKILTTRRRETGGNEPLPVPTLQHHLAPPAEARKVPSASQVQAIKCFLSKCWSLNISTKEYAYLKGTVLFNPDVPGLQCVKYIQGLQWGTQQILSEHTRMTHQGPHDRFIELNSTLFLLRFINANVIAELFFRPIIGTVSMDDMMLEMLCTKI
DAX1 inh-2 = blocks DAX1 repression of SF-1 activated StAR promoter | HEK293T StAR-luciferase reporter, SF-1/DAX-1 repression relief | inhibition, % at 6.8 µM | 1.1% of 370,000 active;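 active = inhibition above the mean over all tested compounds plus 3 SD, cut at about 3.6% in these data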;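 note: 0% = DAX-1 cells with DMSO and 100% = cells lacking DAX-1 with DMSO; higher inhibition means more luminescence from relief of DAX-1 repression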
DAX1 inh confirm = confirmation of human DAX1 (NR0B1) inhibitors; 87% of 2,400 active; HEK293T StAR-promoter luciferase reporter, SF-1/DAX-1 repression; AID 652134; inhibition, % at 6.8 µM; shares compounds with DAX1 inh-2;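 active = inhibition above the average of every tested compound plus 3 SD, cut at about 3.8% in these data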;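 note: 0% = DAX-1 cells with DMSO and 100% = no DAX-1 control cells with DMSO; active compounds raise luminescence by relieving repression of the StAR reporter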
SF1 AF2mut Luc = counter-screen for DAX1 inhibitors: nonselective inhibitors with SF-1 AF2 mutant; inhibition, % at 6.8 µM; AID 652136; shares compounds with DAX1 inh-2; 78% of 2,400 active; HEK293 StAR-luciferase, luminescence;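 active = inhibition above the mean of all tested compounds plus 3 SD, cut at about 3% in these data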;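 note: 0% = DAX-1 transfected cells with DMSO and 100% = cells without DAX-1 with DMSO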
* hit, by the source's call; . = no result given.

SMILES	SMARCA2 activ	ssDAF12 agonist	hgDAF-12 ag	hcDAF12 agonist	DAX1 inh-1	DAX1 inh-2	DAX1 inh confirm	SF1 AF2mut Luc
C=CCN1C(=O)c2n[nH]c(COC)c2C1c1ccc(C)cc1 (configuration not stated)	-6.5	-1.4	-0.9	-1.6	.	-0.2	.	.
COc1ccc(NC(=O)/C=C/C(=O)O)cc1Cl	-0.5	-1.2	0.6	-1.4	1.3	0.8	.	.
CCOc1ccc(CCNC(=O)c2cc(-c3ccccc3)c(N3CCOCC3)s2)cc1OC	-2.5	-2.3	-5.4	-6.1	.	-4.0	.	.
O=C(CSc1nc2[nH]c(=O)cc(O)c2s1)Nc1ccc(Br)cc1	3.9	-1.1	-0.5	-0.3	1.0	8.7*	0.1	0.2
COC(=O)C1=C(C)N(Cc2cccc(C(F)(F)F)c2)C(=NCc2ccc(OC)cc2)NC1c1cccc(C(F)(F)F)c1 (configuration not stated)	-1.5	-1.2	1.1	-1.9	.	0.0	.	.
O=C(Nc1ccccn1)c1ccc(C(=O)c2ccccc2)cc1	6.0	-0.5	12.6*	3.0	0.3	9.0*	10.9*	4.7*
Cc1ccnc(NC(=O)c2cccc(S(=O)(=O)N3CCN(c4ccccc4)CC3)c2)c1	2.9	0.5	10.2	4.8	-0.9	13.1*	4.0*	2.8
CCN1CCN(S(=O)(=O)c2ccc(Cl)c(C(=O)NCCc3ccccc3)c2)CC1	2.1	0.1	6.9	2.5	0.8	5.6*	3.1	2.7
CC(=O)C1=C(C)N(Cc2ccc(F)cc2)C(=S)NC1c1ccccc1 (configuration not stated)	-2.0	-1.5	1.6	0.3	.	1.4	.	.
O=C(CSc1ccccc1)NC1CCCCCC1	5.2	-0.2	9.2	6.3*	0.5	6.2*	7.7*	3.8*
COc1cccc(OC)c1NC(=O)OCCN1CCCC12CCC(c1ccccc1)CC2 (configuration not stated)	.	-1.4	-3.4	-1.4	.	.	.	.
CCCN1CCN(CCCNC(=O)C(CC)n2nc(C)c3sc4ccccc4c3c2=O)CC1 (configuration not stated)	-3.0	-1.3	1.3	2.2	0.9	5.3*	3.4	4.3*
CCCCN(CC)CCCNC(=O)c1cc2c(=O)n(C)c3ccccc3c2n1C	-0.2	-1.6	0.9	-0.9	3.2	4.7*	8.7*	1.9
CNc1cc([N+](=O)[O-])ccc1N/C=C/C(=O)c1ccc2c(c1)OCO2	0.1	0.8	4.7	4.2	3.0	1.5	.	.
Cc1ccc2nc(NC(=S)NC(=O)c3ccc(OC(C)C)cc3)sc2c1	-1.3	-1.3	1.0	-0.6	0.5	-0.1	.	.
O=C(O)c1cc(=O)c2cc(Cl)ccc2o1	-0.7	-0.8	0.1	-0.4	-0.4	-0.8	.	.
CCC1CCCCN1C(=O)CCS(=O)(=O)c1ccccc1 (configuration not stated)	5.1	0.4	1.4	2.0	0.7	4.8*	4.2*	1.4
FC(F)(F)c1ccccc1Cc1c(-c2ccc(Cl)cc2)nc2ccc(Cl)cn12	6.2	0.6	11.6*	1.1	.	4.8*	4.1*	3.8*
Cc1ccnc(NC(=O)c2ccc(S(=O)(=O)N3CCC(C)CC3)cc2)c1	1.7	0.3	11.0*	3.7	2.2	10.9*	13.2*	7.6*
Cc1ccc(S(=O)(=O)N2CCN(c3cnn(C)c(=O)c3Cl)CC2)cc1	2.6	-1.5	-1.2	-0.5	-0.4	-0.6	.	.
COc1cccc(-c2nnc(-c3ccc4ccccc4c3)o2)c1	2.9	-0.4	10.0	4.4	2.8	5.5*	14.8*	6.1*
CC(C)C(C(=O)NCc1ccccc1)N1CCN(CCN2CCOCC2)CC1 (configuration not stated)	-3.7	-0.6	-1.2	-0.1	.	0.5	.	.
COc1ccc(S[C@]2(C(=O)N3CCOCC3)CC(=O)N(C(=O)C3CC3)[C@@H]2c2ccc(OC)cc2)cc1	-3.1	-1.8	3.2	-0.2	.	-2.0	.	.
CCN(CC(=O)Nc1ccc2c(c1)OCCO2)C(=O)c1ccc(C(F)(F)F)cc1	2.3	-0.5	7.4	2.6	1.3	5.2*	5.9*	3.0*
CC(=O)N1CCN(c2ccccc2NC(=O)COc2ccc(Br)cc2)CC1	-1.1	-1.5	0.0	-1.9	0.1	-1.4	.	.
CNc1nnc(SCC(=O)c2cc(C)n(C3CC3)c2C)s1	0.6	-1.4	4.8	3.4	0.2	5.0*	6.7*	2.7
